Cycloheximide cs = affects cycloheximide protein synthesis inhibition readout, counter-screen | cell reporter, cycloheximide protein synthesis inhibition counterscreen | max response, % | 12% of 300,000 active; in the data active means max response mostly above about 13%, no sharp cut-off; inactive means mostly below about 14%; further: read at 38.3 µM for the half of the compounds with a filed dose; 0% is about no effect
NS1 inh = inhibitors of influenza NS1 protein function; 0.4% of 270,000 active; AID 2326; Potency, µM (titrated, usually from 46.1 µM), inactives show at the top dose activity, positive = more growth; calls by dose curve; further: potency means the concentration at half of the fitted maximal effect; actives are rising curves; nearly all actives have a fitted effect of over 50% in size
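A cell-based growth assay was used: compounds that relieve NS1-induced slow growth of budding yeast raise OD600. Assay medium was yeast nitrogen base with ammonium sulphate and -URA supplement, pH 6.0, with 2% galactose.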
Shiga toxin inh = inhibitors of Shiga toxin in Vero cells; Vero cells, Shiga toxin protein synthesis inhibition reporter; inhibition, % at 38.7 µM; 9.2% of 290,000 active; in the data active means inhibition mostly above about 28%, no sharp cut-off; inactive means mostly below about 43%; further: 0% is about no effect
Pf growth 48h = inhibits P. falciparum growth in the first generation, 48 h; P. falciparum luciferase growth in erythrocytes, 48 h; Potency, µM (highest dose often 28.7 µM), without a hit: at the highest dose activity change, negative = inhibition, actives largely listed as inhibitors; 5.9% of 310,000 active; AID 504832; further: potency means the concentration at half of the fitted maximal effect; on the % scale 0 is the no-effect control and ±100 the full control effect
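A one-generation exposure of luciferase-tagged malaria parasites in RPMI 1640/Albumax erythrocyte culture, 37 C and 5% CO2. Inhibition is inferred from decreased luminescence after adding detection reagent.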
Pf growth 96h = P. falciparum growth inhibition at 96 hour, primary screen for plastid delayed-death inhibitors; P. falciparum luciferase reporter growth, 96 h; Potency, µM (top dose mostly 28.7 µM), without a hit: at the highest dose activity change, negative = inhibition, hits mostly inhibitors; 6.9% of 320,000 active; further: potency means the concentration at half of the fitted maximal effect; on the % scale 0 is the no-effect control and ±100 the full control effect
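Cell-based qHTS: luciferase-tagged P. falciparum in erythrocytes (2% hematocrit, 0.05% parasitemia final) incubated with compounds for 96 hours, 37 C, 5% CO2; luciferase detection reagent then added and luminescence measured.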
* hit, by the source's call; ? = inconclusive; nt = no result shown; [ ] = dose if it differs, or a comment. Compounds with a hit are over-represented: about 21% of the library has one in this group of screens. Unless noted, the call rests on the fitted dose curve; in most records, active means well fitted inhibition curve with a large enough effect; inconclusive means small, poorly fitted or top-dose-only effect, or another doubt; inactive means no such curve, though single readings can be large or run the other way.

SMILES	Cycloheximide cs	NS1 inh	Shiga toxin inh	Pf growth 48h	Pf growth 96h
COc1ccc(OC)c(NC(=S)N2CCC(C(O)(c3ccccc3)c3ccccc3)CC2)c1	4.9	?	15.2	9.28µM*	?
COCC(=O)N(C)c1nnc(-c2ccccn2)s1	40.7*	5.9%	56.9*	100.1%	6.8%[5.75 µM]
CN(C(=O)C1CCOC1)c1nnc(-c2ccccn2)s1 (stereo not given)	29.7*	3.2%	85.7*	116.2%	13.1µM*
CCNc1nc(NC(C)C)nc(Oc2ccc(/C=N/O)cc2)n1	-1.3	7.6%	-13.3	nt	?
O=C1NC(CCc2ccccc2)C(=O)N1Cc1ccc(Br)cc1 (stereo not given)	-3.7	nt	-3.6	?	31.1%
Cc1cc(SCc2ccc(Cl)cc2Cl)nc(=O)[nH]1	1.5	4.3%	-2.7	20.7%	-0.1%
O=c1ccc2ccc(OS(=O)(=O)O)cc2o1	4.0	nt	-2.2	nt	nt
O=C(NCc1ccco1)c1ccc([N+](=O)[O-])o1	12.4*	1.7%	50.5	?	?
Cc1sc2nc(SCC(=O)N(C)c3ccccc3)n(C)c(=O)c2c1C	-6.0	-4.6%	-4.8	8.28µM*	-3.0%
CCOc1ccc(CCNC(=O)CCc2nnc3ccc(N4CCOCC4)nn23)cc1OCC	-1.6	6.1%	0.4	-1.9%	13.1µM*
O=C(NCCNC(=O)c1ccccn1)c1ccc(Cl)cc1	-5.5	3.7%	19.4	7.7%	?
Cc1ccsc1/C=N\NC(=O)c1ccc2c(c1)OCO2	34.7*	-15.2%	84.9*	243.9%	197.2%
CCCCN(C(=O)c1cc(S(=O)(=O)N2CCCCCC2)ccc1OC)c1c(N)n(CCC)c(=O)[nH]c1=O	nt	nt	nt	?	-6.7%
CC(C)CCN1CCC(n2nccc2NC(=O)C2CCOC2)CC1 (stereo not given)	-2.3	4.5%	8.3	6.3%	-28.4%
CC(C)(C)N(Cc1ccccc1)C(=O)COC(=O)CCN1C(=O)C2CC=CCC2C1=O (stereo not given)	nt	nt	nt	-25.1%	2.2%
CS(=O)(=O)Nc1cccc(-c2cc(F)c(S(=O)(=O)N3CCN(S(=O)(=O)c4ccc5c(c4)OCCO5)CC3)cc2F)c1	-1.7	nt	-0.9	nt	nt
COc1cc(C(=O)NCc2cn3ccccc3n2)cc(OC)c1OC	5.4	-1.3%	11.6	-12.7%	6.6%
CC(C)(C)OC(=O)NN1CC(=O)N2Cc3ccccc3C[C@@H]2C1=O	-2.1	1.8%	-6.2	-12.6%	3.7%
C=CCc1ccc(OC(=O)c2ccccc2)c(OC)c1	24.2*	-4.1%	21.8	33.2%	34.2%
COc1ccccc1Oc1ncnc2c1oc1ccccc12	21.0*	-3.2%	22.6	1.0%	50.7%
CC1CCN(CCCNC(=O)c2nn(C)c3c2CS(=O)(=O)c2ccccc2-3)CC1	-1.0	-9.5%	-4.4	16.4%	-15.4%
COc1ccc(Cl)cc1S(=O)(=O)N1CCN(C(=O)COc2ccccc2)CC1	-2.4	-15.0%	3.6	-19.9%	0.1%
COc1ccccc1N1CCN(C(=O)CNC(=O)c2ccc(Cl)cc2Cl)CC1	1.7	-20.9%	-6.0	-12.9%	4.6%
COc1ccc(-c2nc(SCC(=O)Nc3cc(C)on3)n[nH]2)cc1	2.8	-0.4%	28.7	29.2%	nt
N#CC(CO)(Cc1ccc(OC(F)F)cc1)c1nc2ccccc2[nH]1 (stereo not given)	22.6*	-4.0%	39.9*	-21.4%	?
SMILES	Cycloheximide cs	NS1 inh	Shiga toxin inh	Pf growth 48h	Pf growth 96h
O=S(=O)(Nc1ccc2nc(-c3ccc(Br)o3)[nH]c2c1)c1ccccc1	39.9*	-0.9%	64.0	85.6%	?
Cc1cc(-c2nn(-c3ccccc3F)cc2CNCCc2cnccn2)c(C)s1	7.7	-1.4%	24.5	?	0.0%
CCOC(=O)c1ccc(NC(=O)NCc2ccccc2OC)cc1	2.7	-9.4%	14.6	?	13.1µM*
COc1ccccc1NS(=O)(=O)CC12CCC(CC1=O)C2(C)C (stereo not given)	-1.5	-8.9%	-17.4	nt	nt
Cc1ccc(N(Cc2ccccc2)C(=O)c2cc(S(=O)(=O)N3CCOCC3)ccc2N2CCCC2)cc1	nt	nt	nt	2.62µM*	?
CCc1nccn1CCC(=O)N1CCCC(N2CCN(c3cccc(Cl)c3)CC2)C1 (stereo not given)	31.1*	0.9%	49.0*	-12.2%	36.9%
Cc1cccc2c(=O)c(-c3ccc(Cl)cc3)c(NC(=O)c3ccco3)oc12	15.8*	1.2%	23.7*	21.9%	1.2%
CCc1ccc(NC2=NCC(c3ccccc3)S2)cc1 (stereo not given)	58.5*	nt	82.5*	?	-93.0%
Cc1cc(C(=O)Oc2cccnc2)ccc1[N+](=O)[O-]	8.0	-11.8%	-3.0	5.2%	3.7µM*
O=C(Nc1ccc2ccccc2n1)C1CCCCC1	72.8*	0.5%	52.8	124.6%	235.9%
Nc1c(C(=O)CSc2nnnn2-c2ccc(O)cc2)c(=O)[nH]c(=O)n1C1CC1	nt	nt	nt	37.4%	?
O=C(COC(=O)CCC(=O)c1ccc(Cl)cc1)NC1CC1	0.3	nt	-7.5	19.1%	19.1%
COc1ccc(CCNC(=O)c2cc(C(=O)c3cc(C)ccc3O)cn(CCc3ccc(OC)cc3)c2=O)cc1	-0.4	?	12.9	6.57µM*	3.29µM*
O=C(CSc1ccc2nnc(CCNC(=O)c3ccccc3)n2n1)NCc1ccccc1	1.3	17.5%	17.9	-29.2%	?
Cc1c(C)c2ccc(OCC(=O)N3CC[C@@]4(O)CCCC[C@H]4C3)c(C)c2oc1=O	-5.0	1.1%	-4.2	-28.4%	?
O=C(CSc1nc2sc3c(c2c(=O)n1-c1ccccc1)CCCC3)N/N=C/c1ccccc1C(=O)O	-7.4	26.4%	-7.0	3.8%	?
Cc1nc(SCc2ccccc2)n[nH]1	13.4*	3.3%	14.1	42.3%	6.7%
COC(=O)N/N=C/c1cccnc1	-4.3	1.8%	-6.9	10.5%	-5.4%
CCc1ccccc1N(C(=O)c1snc(C(N)=O)c1N)C(C(=O)NCC1CCCO1)c1ccc(OC)c(OC)c1 (stereo not given)	-7.3	0.6%	-4.5	11.7µM*	44.0%
CCOC(=O)N/N=C/C(Cl)=C/c1ccccc1	37.5*	nt	53.8*	-42.9%	?
CC1N(C(=O)N2CCOCC2)CCN1S(=O)(=O)c1ccc(Cl)cc1 (stereo not given)	-4.9	-35.9%	-7.8	6.3%	7.1%
OCCN(Cc1ccccc1)CC1CC=CCC1 (stereo not given)	-3.0	-1.2%	-1.2	-6.9%	8.3%
Cc1ccc(C(=O)N/C(=C/c2cccnc2)C(=O)N2CCCCCC2)cc1	-2.1	-4.6%	-12.5	?	?
CC1Cc2cc(/C(O)=C3/C(=O)C(=O)N(CCCn4ccnc4)C3c3ccc(F)cc3)ccc2O1 (stereo not given)	20.7*	-10.6%	63.3	35.4%	8.2%
CCN(CC)c1nc2c(c(=O)n(C)c(=O)n2C)n1CC(=O)c1ccccc1	3.9	-4.9%	-3.6	-2.9%	-16.5%
SMILES	Cycloheximide cs	NS1 inh	Shiga toxin inh	Pf growth 48h	Pf growth 96h
COC12C(COC(N)=O)C3=C(C(=O)C(C)=C(N)C3=O)N1CC1C2N1C (stereo not given)	-0.9	2.4%	1.5	0.928µM*	?
Oc1ccccc1/C=N/Nc1ccccc1	47.9*	-30.2%	196.7*	41.6%	24.7%
CCOC(=O)c1ccc(NC(=O)c2sc3nc4n(c(=O)c3c2C)CCC4)cc1	2.1	-2.3%	9.9	?	14.7µM*
CC(C)c1ccc(S(=O)(=O)N2CCN(C(=O)c3cc(-c4ccccc4)n[nH]3)CC2)cc1	-1.6	5.1%	6.6	?	15.9%
O=C(CNC(=O)c1ccccc1Br)N/N=C/c1ccco1	-1.9	6.0%	-5.3	2.3%	58.1%
Cc1nn(C)c(C)c1NS(=O)(=O)c1ccccc1Cl	nt	nt	nt	5.4%	18.7%
